Reference: PubChem BioAssay AID1159580 (chemical genetic matrix, 2015)
In all, about 5,500 compounds went through this assay and about 2,000 (36%) were called active. About 18% were inconclusive and are not listed. Some of the results follow. A number with no mark means an inactive call. No stated cut-off is given here; in the data, active means normalized growth mostly below about 0.91 (no sharp cut-off); inconclusive means no clear call, values can overlap the other calls; inactive means mostly above about 0.92.

Assay: chemical genetic growth profiling, strain panel (AID 1159580);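 further: tested at 20 µM; growth read once vehicle control cultures reached saturation at 30 °C; 1 = growth at the plate median or of vehicle wells; lower values mean less growth of the strain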
Conditions: S. cerevisiae deletion strains, growth OD
[1] = locus YAL013W, strain DEP1, active compounds read low
[2] = locus YDR150W, strain NUM1, active compounds read low
[3] = locus YHR030C, strain SLT2, active compounds read low
[4] = locus YJR075W, strain HOC1, active compounds read low
[5] = locus YMR263W, strain SAP30, active compounds read low
[6] = locus YNL128W, strain TEP1, active compounds read low
[7] = locus YNL153C, strain GIM3, active compounds read low
[8] = locus YPL055C, strain LGE1, active compounds read low
[9] = locus YPL241C, strain CIN2, active compounds read low
[10] = locus YAL040C, strain CLN3, active compounds read low
[11] = locus YCL061C, strain MRC1 (second series), active compounds read low
[12] = locus YDR363W, strain ESC2, active compounds read low
[13] = locus YER002W, strain NOP16, active compounds read low
[14] = locus YGR229C, strain SMI1, active compounds read low
[15] = locus YNL175C, strain NOP13, active compounds read low
[16] = locus YNL197C, strain WHI3, active compounds read low
[17] = locus YOR083W, strain WHI5 (second series), active compounds read low

## NC(=O)c1ccccc1N1CCCCC1
[1]
  normalized growth: 1.01
Locus YBR229C, strain ROT2, active compounds read low
  normalized growth: 0.986
Locus YDL101C, strain DUN1, active compounds read low
  normalized growth: 0.949
[2]
  normalized growth: 0.912
Locus YEL061C, strain CIN8, active compounds read low
  normalized growth: 1.02
Locus YGR078C, strain PAC10, active compounds read low
  normalized growth: 0.997
[3]
  normalized growth: 0.986
Locus YHR087W, strain rtc3, active compounds read low
  normalized growth: 1.05
Locus YJL187C, strain SWE1, active compounds read low
  normalized growth: 1.02
Locus YJR043C, strain POL32, active compounds read low
  normalized growth: 0.99
[4]
  normalized growth: 0.965
Locus YKL190W, strain CNB1, active compounds read low
  normalized growth: 1.01
Locus YLR039C, strain RIC1, active compounds read low
  normalized growth: 1.02
Locus YLR058C, strain SHM2 (second series), active compounds read low
  normalized growth: 1.02
Locus YLR085C, strain ARP6, active compounds read low
  normalized growth: 1.06
Locus YLR262C, strain YPT6, active compounds read low
  normalized growth: 1.02
Locus YML094W, strain GIM5, active compounds read low
  normalized growth: 1.02
Locus YMR219W, strain ESC1, active compounds read low
  normalized growth: 0.997
[5]
  normalized growth: 0.941
[6]
  normalized growth: 0.996
[7]
  normalized growth: 0.993
Locus YNL298W, strain CLA4 (second series), active compounds read low
  normalized growth: 0.991
Locus YNL322C, strain KRE1, active compounds read low
  normalized growth: 0.994
Locus YNR030W, strain Alg12, active compounds read low
  normalized growth: 1
Locus YOL006C, strain TOP1, active compounds read low
  normalized growth: 0.991
[8]
  normalized growth: 0.998
[9]
  normalized growth: 0.994
Locus YPR135W, strain CTF4, active compounds read low
  normalized growth: 0.907

## CN1[C@@H](CC(=O)c2ccccc2)CCC[C@H]1C[C@H](O)c1ccccc1
[10]
  normalized growth: 1.01
[11]
  normalized growth: 1.01
[2]
  normalized growth: 1.01
[12]
  normalized growth: 0.984
[13]
  normalized growth: 1
[14]
  normalized growth: 0.99
[4]
  normalized growth: 1.01
[5]
  normalized growth: 1.01
[6]
  normalized growth: 1
[15]
  normalized growth: 1.02
[16]
  normalized growth: 1.01
Locus YNL224C, strain SQS1, active compounds read low
  normalized growth: 1
[17]
  normalized growth: 1.02
[9]
  normalized growth: 1.01

## CC(C)(C)c1ccc(C(O)CCCN2CCC(C(O)(c3ccccc3)c3ccccc3)CC2)cc1 (centres undefined)
[1]
  normalized growth: 0.984
[10]
  normalized growth: 0.991
[11]
  normalized growth: 1
[2]
  normalized growth: 1.01
[12]
  normalized growth: 1
[13]
  normalized growth: 1.22 [resistant] (active)
[14]
  normalized growth: 0.936
[3]
  normalized growth: 0.952
Locus YHR079C, strain IRE1, active compounds read low
  normalized growth: 0.941
Locus YJL095W, strain BCK1, active compounds read low
  normalized growth: 0.973
Locus YJR066W, strain TOR1, active compounds read low
  normalized growth: 0.972
Locus YLR113W, strain HOG1, active compounds read low
  normalized growth: 0.978
Locus YMR307W, strain GAS1, active compounds read low
  normalized growth: 1.01
[6]
  normalized growth: 1.09
[7]
  normalized growth: 1.01
[15]
  normalized growth: 1.25 [resistant] (active)
Locus YNL183C, strain NPR1, active compounds read low
  normalized growth: 0.936
[16]
  normalized growth: 1.15 [resistant] (active)
[17]
  normalized growth: 1.05
Locus YOR231W, strain MKK1, active compounds read low
  normalized growth: 0.966
[8]
  normalized growth: 0.978
Locus YPL256C, strain CLN2, active compounds read low
  normalized growth: 0.955
